# Laboratory results from the supplement of paper PMC3334620.
# The full ranking holds about 33,000 sequences; the median of “E-score (-0.5 to 0.5)” is about -0.032, and the highest 2% start at about 0.36. The list comes from a sample in which the highest values are over-represented; it also holds similar and randomly drawn sequences.
# Biological target: T1, Sko1 (UniProt Q02100)
# T1 sequence: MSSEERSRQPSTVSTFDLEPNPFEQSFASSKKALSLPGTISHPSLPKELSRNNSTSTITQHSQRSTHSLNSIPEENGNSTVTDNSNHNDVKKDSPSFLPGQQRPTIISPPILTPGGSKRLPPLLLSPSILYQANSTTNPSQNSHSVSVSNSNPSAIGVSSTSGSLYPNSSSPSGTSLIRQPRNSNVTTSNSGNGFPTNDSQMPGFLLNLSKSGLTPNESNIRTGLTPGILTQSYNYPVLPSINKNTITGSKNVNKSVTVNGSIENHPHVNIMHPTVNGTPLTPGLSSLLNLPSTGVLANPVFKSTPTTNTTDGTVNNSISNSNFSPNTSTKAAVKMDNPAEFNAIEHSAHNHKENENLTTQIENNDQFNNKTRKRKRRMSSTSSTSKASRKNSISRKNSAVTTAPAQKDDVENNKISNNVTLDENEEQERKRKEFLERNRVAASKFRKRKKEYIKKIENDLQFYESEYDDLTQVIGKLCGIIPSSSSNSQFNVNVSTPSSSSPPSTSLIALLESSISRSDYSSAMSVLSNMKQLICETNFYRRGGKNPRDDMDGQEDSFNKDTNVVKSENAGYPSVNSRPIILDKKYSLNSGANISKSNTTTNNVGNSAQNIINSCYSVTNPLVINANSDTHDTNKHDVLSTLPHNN
# Assay: PBM E-score (8-mer binding enrichment) (E-score (-0.5 to 0.5)); higher = stronger / more preferred TF binding
# Conditions: protein concentration: 200 nM; construct: GST-full length
# Procedure, shortened: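 For each ungapped eight-base word taken together with its reverse complement, the Universal PBM Analysis Suite assigned an E-score. Binding data came from GST-tagged yeast transcription factors, applied at about 100-200 nM, on universal all-10-mer Agilent arrays made double-stranded by primer extension. Fluorescent anti-GST marked bound protein, and scans were normalised with masliner.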
row,Sequence,PBM E-score
1,CGATGACA,0.283
2,ATGCCAAA,-0.0114
3,TATGAGCA,0.00789
4,GCAAACGA,0.136
5,TGACGACA,0.467
6,ATAATATA,0.268
7,CCGTCACG,0.152
8,GTGAGGTA,0.0525
9,AGTGACCC,-0.23
10,CGTCATTC,0.482
11,CCGTACTC,-0.132
12,GGCCCTAA,-0.259
13,CACCTGTC,-0.232
14,AGGGGAGC,-0.294
15,ACTACGTA,0.484
16,AATGAGGT,0.324
17,ATGTCACG,0.325
18,GTGACGCA,0.457
19,AACACGCC,-0.0487
20,AAGTCGAC,0.0592
21,CGTAACTA,0.381
22,GACGTCGA,0.364
23,ACCGTACT,0.00383
24,GACGTTTA,0.386
25,GCGTGTTA,0.114

row,Sequence,PBM E-score
1,ACCGAGGC,-0.319
2,ATCGTCAG,0.263
3,CCCGTACA,-0.273
4,GTAACGTA,0.421
5,CGATTACA,0.106
6,AGCGACAG,-0.155
7,GCGCGTCA,0.424
8,CGGGCTCC,-0.343
9,CCCGCAAA,-0.0244
10,TAACGTTA,0.302
11,ACTACTGC,-0.0692
12,CCACGTCG,0.168
13,TACGCATA,0.368
14,CATAAGAC,0.1
15,GGTCACAC,-0.0911
16,AAAACGTG,0.304
17,ATGTACTG,-0.0689
18,ACGTGAAA,0.386
19,TAGTCCAA,-0.132
20,CGTGGTTC,0.0129
21,CACTTACG,0.382
22,ACGCGTAA,0.382
23,ATGCACTG,-0.0475
24,CCGTACCG,-0.208
25,CTGGGCTA,-0.317

row,Sequence,PBM E-score
1,ACTCACGC,0.14
2,AAAATGAT,0.246
3,CTCGGCGA,-0.0899
4,CGTACTCC,0.201
5,GTAATTAA,0.237
6,AGGCGTAC,0.105
7,CTTTGGGA,-0.187
8,CGAGCCTC,-0.324
9,ATACCGTG,-0.0765
10,AATTACCA,0.151
11,ACTACGTC,0.433
12,CTCACGTA,0.356
13,AATACTTA,0.178
14,CCGAACTC,-0.125
15,ATGACATC,0.44
16,ATTCGTCG,0.22
17,AGGTTTTG,-0.0965
18,AGAGCTGG,-0.228
19,CCGTGATA,-0.0242
20,ATGTATGG,0.0987
21,AAACGTGT,0.288
22,ACCGTCAA,0.00527
23,CGTATACC,0.132
24,CCGTGTTA,-0.0886
25,ACATACGG,0.0483

row,Sequence,PBM E-score
1,ATGGTTGA,-0.0732
2,CGACGTTA,0.337
3,TCCCAAAA,-0.048
4,AGTGAGGC,0.0161
5,AATTACGT,0.492
6,AGCGTAAC,0.266
7,GGCTGGCA,-0.303
8,AATCCAAT,0.0698
9,CCGGTGGA,-0.297
10,ATGGCAGG,-0.281
11,ACACGGGG,-0.242
12,CAGTGACA,0.0692
13,GCGTACCA,0.138
14,ATATTACG,0.465
15,CTCAGGAG,-0.159
16,AAACACGA,0.163
17,AAGTAACT,0.153
18,AAGATGCT,-0.0361
19,AGTCGTCG,-0.148
20,CGTCAGAC,0.394
21,CACGTGGA,0.315
22,CTTCGAAG,-0.208
23,AAGTACCT,-0.0422
24,CGTATTAC,0.387
25,ATACGAAC,0.256

row,Sequence,PBM E-score
1,CGACCTTC,-0.189
2,GCGTCAAA,0.274
3,ATTACATC,0.403
4,CACACGGC,-0.0173
5,AACGTTTA,0.31
6,GCGGCATA,0.0318
7,AAGGTTTA,-0.0389
8,CGGTAGCC,0.0295
9,CATGCGTC,0.161
10,ACTGCAAC,-0.0632
11,AGACGCCA,0.0116
12,CAACGTCA,0.47
13,ACGTGCAA,0.35
14,GTGTGAGA,0.0436
15,TATGACAA,0.21
16,ACGTACAT,0.449
17,CCGTAGCC,-0.259
18,CGACGTAA,0.472
19,ATTACGAG,0.36
20,AACGTACA,0.303
21,AATACGCT,0.186
22,CAACTTAC,0.0405
23,CAGTTCAG,-0.112
24,ACGTATGC,0.458
25,CTAGGGAG,-0.148

row,Sequence,PBM E-score
1,GGTCAGAA,-0.206
2,ACCACGTG,0.362
3,ACCTCCGG,-0.282
4,ACGTCTCC,0.322
5,GGATCACC,-0.181
6,TCAACCGA,0.204
7,ACGTAGAC,0.415
8,CCACGTTA,0.289
9,AACCGCAC,0.0215
10,ATCATACG,0.365
11,GGTACGGA,-0.174
12,GCGTAGCC,0.00349
13,CTGTCATA,0.141
14,ACACACGG,-0.0648
15,GTGTAATA,0.221
16,AACTTAGC,0.0908
17,ACATCAGA,0.122
18,ACTGAAGA,0.0507
19,AACCAGAA,0.0649
20,AGCGTCAT,0.445
21,ACATCATA,0.425
22,AACGTAAT,0.48
23,ATGACGCC,0.449
24,GACAATCA,0.00255
25,GTGATGAA,0.111

row,Sequence,PBM E-score
1,ACGTCGTC,0.387
2,ACAGTCTG,-0.171
3,TATACGAA,0.301
4,CCGTAGAA,-0.14
5,GGGCGTAA,-0.0261
6,TACGTCGA,0.422
7,AACGTAAG,0.397
8,AGGACGCA,-0.117
9,ATCACCAA,0.0298
10,ATATGTCA,0.339
11,GTTACATA,0.251
12,TCGTAAGA,0.199
13,ACGTGTAA,0.386
14,AGCACGAG,-0.0498
15,CACGAATA,0.265
16,AAACGTTA,0.3
17,AATTGCGG,-0.172
18,GTCATCAC,0.368
19,GTCCGTCA,0.179
20,CACGTAAC,0.449
21,CAGACCTA,0.125
22,ACGTGTTA,0.434
23,GTCATTAA,0.393
24,ATGACTCC,-0.00531
25,CGTGCGTA,0.382

row,Sequence,PBM E-score
1,ACGGTTCA,-0.126
2,ACGTTCGG,0.0529
3,CAAAAATC,0.131
4,GACGGTAC,0.171
5,CTTCCTAC,-0.225
6,ACGTACAG,0.415
7,AGGGTACT,-0.236
8,ATGCCGTG,-0.111
9,AGTGCGTC,0.225
10,ACGTGATA,0.409
11,CATCATAG,0.361
12,AAGTACCG,-0.032
13,AAATTACC,0.0333
14,CTGACATA,0.266
15,ACTCGTAA,0.345
16,CTGACGGC,-0.167
17,AGTCACAC,-0.0301
18,ATAGCGGA,-0.0894
19,GTCAACCA,0.0809
20,AGCGAAAC,0.163
21,CACGATCG,0.0307
22,GTCGTGTA,0.169
23,ACGCAATA,0.45
24,ACGTAGCA,0.412
25,CTCCAACC,-0.0963

row,Sequence,PBM E-score
1,GCCGTCGC,-0.133
2,GCACGTGC,0.296
3,GGAACTAA,-0.0195
4,ATGTCGTA,0.424
5,CCGACCGG,-0.294
6,CTCTGCAA,-0.0293
7,AACGTACG,0.398
8,GGGCAGAC,-0.242
9,GCGTCAAC,0.302
10,ACGCAATC,0.411
11,CTAACGGA,0.007
12,AAGTGTAG,0.0389
13,ATTACGAC,0.396
14,CGAATGAC,0.351
15,CCTCGGCG,-0.0614
16,GAGACCGC,-0.32
17,ACGTAACC,0.469
18,CAACCCAC,0.011
19,CATACGTC,0.466
